# Rab9 prom act – activates the Rab9 promoter; Huh7 Rab9 promoter-luciferase reporter, luminescence, 24 h; Potency, µM (titrated, usually from 9.22 µM), usual class: activators; hit rate 2.8% among 320,000; also: nearly all actives have a fitted effect of over 60% in size
#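 Stable Rab9-luc Huh7, 1500 cells/well, 2 h settle; cmpd in DMSO, 24 h, 37 °C/5% CO2; luciferase reagent 10 min RT; luminescence.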
# SMN2 splice enh – SMN2 splice variant enhancement | hit rate 2.8% among 210,000 | HEK293 SMN2-luciferase splicing reporter, luminescence, 30-36 h | Potency, µM (highest dose often 46.1 µM), usual class: activators; also: nearly all actives have a fitted effect of over 55% in size
#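 HEK293 cells carry an SMN2 minigene-luciferase reporter in which exon 7 inclusion puts luciferase in frame. Cells were seeded at 2000 cells/well, attached for 10-12 hours, then exposed to compounds for 30-36 hours at 37C before ONE-Glo luminescence.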
# FLuc modulator – counter-screen for miR-21 project: firefly luciferase inhibitors or activators. P08659. purified FLuc, Km substrates, luminescence inhibition. Potency, µM (doses to about 57.5 µM), actives largely listed as inhibitors. hit rate 6.9% among 360,000. AID 588342; also: nearly all actives have a fitted effect of over 55% in size
# Target sequence (P08659 whole entry, looked up): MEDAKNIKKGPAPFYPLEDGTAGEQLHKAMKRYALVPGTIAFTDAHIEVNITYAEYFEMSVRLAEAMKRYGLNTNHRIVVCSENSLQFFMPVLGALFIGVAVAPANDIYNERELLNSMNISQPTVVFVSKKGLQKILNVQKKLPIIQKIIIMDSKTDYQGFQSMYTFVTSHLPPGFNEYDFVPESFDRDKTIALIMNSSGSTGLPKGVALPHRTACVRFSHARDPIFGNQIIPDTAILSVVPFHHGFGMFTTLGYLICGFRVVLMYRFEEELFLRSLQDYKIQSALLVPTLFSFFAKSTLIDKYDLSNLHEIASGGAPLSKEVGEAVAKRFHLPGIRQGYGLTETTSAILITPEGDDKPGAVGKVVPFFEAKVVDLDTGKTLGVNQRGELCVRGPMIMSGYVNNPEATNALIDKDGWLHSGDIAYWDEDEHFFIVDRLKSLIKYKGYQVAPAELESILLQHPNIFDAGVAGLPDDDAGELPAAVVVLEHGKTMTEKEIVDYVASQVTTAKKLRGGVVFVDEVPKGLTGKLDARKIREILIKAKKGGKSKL
#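 Biochemical qHTS of compounds, final roughly 60 µM downward over six points, against 10 nM purified firefly luciferase using Km concentrations of substrates (10 uM D-luciferin, 10 uM ATP) in Tris acetate pH 7.5 buffer; luminescence output.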
# ELG1 genotoxic – induces genotoxicity in HEK293T cells with luciferase-tagged ELG1. HEK293T ELG1-luciferase reporter, luminescence, 16 h. Potency, µM (titrated, usually from 46 µM), actives largely listed as activators. hit rate 1.3% among 330,000; also: nearly all actives have a fitted effect of over 60% in size
#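 After overnight (16 hr) compound treatment at 37 °C, ELG1-luciferase HEK293T cells were lysed with ONE-Glo; luminescence quantified 30 min later at room temperature.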
# NPC1 promoter act – NPC1 promoter activation. Huh7 NPC1 promoter luciferase reporter, 24 h. Potency, µM (highest dose often 9.22 µM), usual class: activators. hit rate 2.4% among 320,000; also: nearly all actives have a fitted effect of over 60% in size
#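 Luciferase expression driven by the NPC1 promoter was measured in stably transfected Huh7 cells after a 24 h compound incubation, using a luciferase reagent and a luminescence read.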
# Hits are given with their value; – = inactive; ? = inconclusive; · = no result shown. Hits are enriched below; roughly 7.4% of the tested compounds scored in any of these assays. Calls follow the shape of the dose curve; as a rule, active = well fitted curve in the direction sought with a large enough effect; inconclusive = small, poorly fitted or top-dose-only effect, or another doubt; inactive = no such curve, though single readings can be large; an effect the other way counts as inactive or inconclusive.
SMILES,Rab9 prom act,SMN2 splice enh,FLuc modulator,ELG1 genotoxic,NPC1 promoter act
C/C(=N/NC(=O)c1cccs1)c1ccc(NC(=O)COc2ccc(Cl)cc2Cl)cc1,–,–,–,–,–
O=C(Nc1ccc2nc(-c3ccco3)c(-c3ccco3)nc2c1)N1CCCCCC1,–,–,21.3µM,–,–
COc1ccc(C(=O)Nc2cccc(C(=O)N3CCCC3)c2)cc1,–,?,15µM,?,?
CC(OC(=O)Cn1[nH]c(=O)c2ccccc2c1=O)C(=O)NC1(C#N)CCCCC1 (stereo not drawn),–,·,–,–,–
O=[N+]([O-])c1cccc(-c2nc(-c3ccncc3)no2)c1,?,–,?,?,?
COC(=O)[C@@H](C)NC(=O)c1ccc2oc(CCc3ccccc3)nc2c1,2.5µM,·,21µM,?,4µM
Cc1cc(/C=C2/SC(=O)N(CC(=O)N3CCOCC3)C2=O)c(C)n1-c1ccccc1F,1.6µM,11µM,0.38µM,?,3.5µM
Cc1ccccc1C(=O)Nc1cc(C(F)(F)F)ccc1-n1cncn1,–,·,·,–,–
Cc1cccc2sc(NC(=O)c3ccc(OCC4CCCO4)cc3)nc12 (stereo not drawn),–,–,11µM,–,–
C(=N\N1CCOCC1)/c1nc(-c2ccccc2)n2ccccc12,–,–,–,–,–
Cc1c(C(=O)N2CCN(S(=O)(=O)c3cc(F)ccc3F)CC2)oc2ccccc12,–,·,·,–,–
CCc1ccc(/C=N\NC(=O)c2ccc(Br)o2)s1,2.8µM,11µM,11µM,?,3.5µM
c1ccc(-c2cn3c4c(sc3n2)CCCC4)cc1,0.501µM,?,0.151µM,0.082µM,0.447µM
O=C(Nc1ccccc1)c1ccc(-c2ccc(Br)cc2)o1,–,?,6µM,?,–
CCC(=O)Nc1ccccc1C(=O)OCC(=O)Nc1ccc(S(N)(=O)=O)cc1,–,–,–,–,–
Cc1cc(C(=O)COC(=O)c2cccnc2Cl)c(C)n1CC1CCCO1 (stereo not drawn),?,–,0.239µM,0.517µM,?
Cc1ccc(NC(=O)Cn2cc(C(F)(F)F)cc(Cl)c2=O)cc1Cl,–,–,–,–,–
COc1ccc(Nc2cc(C(=O)NCCCN3CCN(C)CC3)c3ccccc3n2)cc1OC,–,–,?,–,–
COc1ccc(Nc2cc(C(=O)NCCCN3CCOCC3)c3ccccc3n2)cc1OC,–,–,16.9µM,–,–
O=C(Nc1ccc(Cl)cn1)c1cccc(S(=O)(=O)N2CCCC2)c1,–,·,–,–,–
COc1ccccc1NC(=O)c1ccc(-c2ccccc2[N+](=O)[O-])o1,?,–,11µM,–,?
COCc1cc(C)nc2sc(C(=O)Nc3ccccc3O)c(N)c12,·,–,–,·,·
COc1ccc(C(=O)O/N=C(\C)c2ccccc2)cc1,–,–,0.675µM,–,–
C/C(N)=C(/C#N)C(=O)CSc1nnc(-c2ccc3c(c2)OCO3)o1,0.1µM,1.12µM,0.269µM,0.581µM,0.282µM
Clc1ccccc1N/N=C/c1ccc2c(c1)OCO2,2.8µM,20µM,11µM,?,2.8µM
SMILES,Rab9 prom act,SMN2 splice enh,FLuc modulator,ELG1 genotoxic,NPC1 promoter act
CCCCCC(=O)Nc1ccc(C2C(=O)c3ccccc3C2=O)cc1,2.2µM,·,2.7µM,?,2.8µM
COc1ccc(CCNC(=O)c2cc3c(=O)n4cccc(C)c4nc3n2C)cc1,·,·,–,·,·
COc1cc2ccccc2cc1C(=O)Nc1cccnc1,?,13µM,11µM,8.2µM,?
Cc1ccnc(NS(=O)(=O)c2ccc(NC(=O)c3cc(-c4ccccc4)nc4ccccc34)cc2)n1,–,–,?,–,–
Nc1ccc(Nc2nc(-c3cc4ccccc4oc3=O)cs2)cc1,?,?,2.4µM,?,?
Cc1c(C(=O)NCc2cccnc2)sc2nc(-c3ccc(F)cc3)cn12,–,–,19µM,?,–
CCOC(=O)C(=O)N=Nc1c(O)n(C)c2ccccc12,–,·,–,–,–
CN(C)c1ccc(/C=C/C#N)cc1,–,·,?,–,–
O=C(N[C@H]1CC1c1ccccc1)c1ccc([N+](=O)[O-])cc1 (stereo partly drawn),0.71µM,·,5.4µM,?,1.1µM
CC(=O)Nc1cccc(C(=O)/C=C/c2ccc(Br)cc2)c1,–,–,?,–,–
COC(=O)c1ccc(COn2nnc3ccccc32)cc1,1µM,12.6µM,6.75µM,?,1.12µM
COc1cccc(-n2c(SCC(=O)Nc3cccc(Cl)c3)nc3c(oc4ccccc43)c2=O)c1,·,–,–,·,·
CCOC(=O)C(C)N1C(=O)S/C(=C/c2ccc3c(c2)n(C)c(=O)n3C)C1=O (stereo not drawn),–,–,–,?,–
